# Inconclusive results are not listed. Unmarked numbers belong to inactive results. Activity calls are given as the source filed them. Calls come from the whole dose curve; as a rule, active = well fitted cell-killing curve with a large enough effect in the repeat runs; inconclusive = weak or mixed curves; inactive = flat fitted curve, though single readings scatter.
# Experiment: qHTS assay to identify small molecule antagonists of the TGF-beta/Smad signaling pathway - cell viability counter screen (AID 1346824); note: nearly all actives have a fitted effect of over 50% in size
# Settings: SBE-bla HEK293T viability, CellTiter-Glo luminescence; series mostly up to 76.8 µM; viability change, negative = cytotoxic: at the top concentration
# Excerpt: U.S. Tox21 Program National Center for Advancing Translational Sciences [NCATS] NIH Chemical Genomics Center [NCGC] U.S. Environmental Protection Agency [EPA] National Institutes of Environmental Health Sciences [NIEHS] National Toxicology Program [NTP] U.S. Food and Drug Administration [FDA] Tox21 Assay Overview: Transforming growth factor beta (TGF-beta) superfamily consists of a large number of structurally related dimeric proteins that act as hormones or local mediators in regulating a wide range of biological functions. This superfamily includes TGF-betas themselves, the bone morphogenetic proteins (BMPs) and the activins. These ligands induce oligomerization of serine/threonine receptor kinases and phosphorylate the cytoplasmic signaling molecules of Smad protein family. CellSensor SBE-bla HEK 293T cell line (Life Technologies, Carlsbad, CA), responsive to TGF-beta was used to screen Tox21 10K compound library for identification of agonists/antagonists of the Smad signaling pathway. This cell line contains a beta-lactamase reporter gene under control of the Smad binding element (SBE) stably integrated into HEK 293T cells. Also cytotoxicity of the compounds was tested in parallel by measuring the cell viability using CellTiter-Glo assay system in the same wells.
# Tox21 Assay Protocol Summary: SBE-bla HEK 293T cells were dispensed at 4,000/well in 5 uL of assay medium into black wall/clear-bottom 1536-well plates using a Multidrop Combi (ThermoFisher Scientific, Waltham, MA) dispenser. After the assay plates were incubated at 37 C and 5% CO2 for an overnight, 23 nL of compounds dissolved in DMSO, positive controls or DMSO only was transferred to the assay plate by a Pintool station (Kalypsys, San Diego, CA). Compound transfer was followed by the addition of 1 uL of 0.25 ng/mL TGF-beta1 or assay buffer using two separate tips of Flying Reagent Dispenser (FRD, Aurora Discovery, San Diego, CA). The assay plates were incubated at 37 C and 5% CO2 for 5 hr. One uL of LiveBLAzer B/G FRET substrate (Life Technologies) was added using a Flying Reagent Dispenser (FRD, Aurora Discovery, San Diego, CA) and the plates were incubated at room temperature for 2 hr. Fluorescence intensity (405 nm excitation, 460 nm and 530 nm emissions) was measured using an Envision plate reader (PerkinElmer, Shelton, CT). For cytotoxicity read, 4 uL of CellTiter-Glo reagent (Promega Corporation, Madison, WI) was added to each well of the assay plates using FRD. After 30 min incubation at room temperature, the luminescence intensity was measured using ViewLux plate reader (PerkinElmer).
# % is set by controls: 0 for no effect and ±100 for the full control effect.
Structure (SMILES),"viability change, negative = cytotoxic",Potency
CCOC(=O)CCC(C)=O,15%,–
Oc1ccc(C2CNCCc3c2cc(O)c(O)c3Cl)cc1 (stereo not given),0.677% [at 35.3 µM],–
O=c1cc(CO)occ1O,1.11% [at 35.3 µM],–
CC(=O)OCC(CCn1cnc2cnc(N)nc21)COC(C)=O,7.26% [at 35.3 µM],–
CCOC(=O)CC(C)=O,-0.968%,–
O=Cc1cccc([N+](=O)[O-])c1,-1.27%,–
CC(C)(C)c1ccc(O)c(O)c1,11.3%,–
c1ccc(CC2=NCCN2)cc1,12.6% [at 35.3 µM],–
CC(C)NC(=O)NC(C)C,-1.32%,–
COC(=O)c1c(Cl)c(Cl)c(C(=O)OC)c(Cl)c1Cl,–,inactive
CCCCCCOC(=O)CCCCC(=O)OCCCCCC,-9.72%,–
CCCCCCCCCCCCCC=O,6.5% [at 6.97 µM],–
C=C(C)C(=O)OCCCCCCCC(C)C,12.1%,–
CC(C)(O)C#CC(C)(C)O,-3.64%,–
N=C(N)c1ccc2cc(OC(=O)c3ccc(N=C(N)N)cc3)ccc2c1,-0.893% [at 35.3 µM],–
O=C1CC2CC1C1CCCC21 (stereo not given),-0.693%,–
CC(C)(C)NCCNC(C)(C)C,-2.2%,–
CCc1ccc(O)c(OC)c1,-6.74%,–
CCO/C([O-])=N/c1c[n+](N2CCOCC2)no1,-6.32% [at 35.3 µM],–
O=c1cc(-c2ccccc2)oc2ccccc12,–,inactive

Structure (SMILES),"viability change, negative = cytotoxic",Potency
CC/C=C\CC/C=C/C(OCC)OCC,0.432%,–
CCOC(=O)C(=O)OCC,3.26%,–
CS(=O)(=O)O,-3.31%,–
CN(C(=O)c1c(O)c2ccccc2n(C)c1=O)c1ccccc1,-3.54% [at 35.3 µM],–
CC(=O)CC(C)(C)C1CCCCC1,0.434%,–
C1OCOCO1,7.66%,–
Nc1cc(=O)[nH]c(N)n1,-6.51% [at 35.3 µM],–
Cc1c(NC(C)C)c(=O)n(-c2ccccc2)n1C,-0.245% [at 35.3 µM],–
C=COCC1CCC(CO)CC1 (stereo not given),8.23%,–
O=C(CCCN1CCN(c2ccccn2)CC1)c1ccc(F)cc1,-10.7% [at 35.3 µM],–
CC/C=C\CCOC(C)=O,-9.26%,–
c1ccc([C@H]2CN3CCSC3=N2)cc1,6.07% [at 35.3 µM],–
Cc1cc2c(cc1S(N)(=O)=O)S(=O)(=O)CCC2,-0.431% [at 35.3 µM],–
O=C(O)Cc1ccc(CCNS(=O)(=O)c2ccc(Cl)cc2)cc1,-9.14% [at 35.3 µM],–
CC[N+](C)(C)c1cccc(O)c1,1.13% [at 35.3 µM],–
CC(C)(O)C(=O)c1ccccc1,5.1%,–
COc1nc(N)nc2c1ncn2[C@@H]1O[C@H](CO)[C@@H](O)[C@@H]1O,4.86% [at 35.3 µM],–
CN1CC(=O)NC1=N,17.2% [at 35.3 µM],–
CC(=O)N(CC(O)CO)c1c(I)c(C(=O)NCCO)c(I)c(C(=O)NCC(O)CO)c1I (stereo not given),0.379% [at 35.3 µM],–
N=c1nc(N2CCCCC2)cc(N)n1O,-10.4% [at 35.3 µM],–

# Source: PubChem BioAssay (Tox21)
